Our source for the outcome and AC50 values is PubChem BioAssay (EPA / NIEHS).

The nature of experiment [1]: ATG_TAL_CIS: Attagene CIS-FACTORIAL HepG2 Assay for human TAL Basal Promoter (AID 2282966; active = hit-call score of the fitted dose curve at least 0.9, where 1 is the maximum; inactive = score below 0.9;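 also: background control endpoint measuring basal TAL promoter reporter mRNA not a specific factor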). Particulars: HepG2 Attagene cis-factorial TAL promoter reporter; actives raise or lower the signal. In short, it runs like this:
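Endogenous transcription-factor activity is sensed in HepG2 cells through transfected cis-promoter reporter constructs. After 24 h dosing, reporter transcripts are quantified by RT-PCR and capillary electrophoresis. Gain or loss of signal is fitted relative to DMSO.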

Experiment [2] in a line: ATG_TGFb_CIS: Attagene CIS-FACTORIAL HepG2 Assay for human Transforming Growth Factor (TGF) (AID 2282967; active = hit-call score of the fitted dose curve at least 0.9, where 1 is the maximum; inactive = score below 0.9). Particulars: HepG2 Attagene CIS TGFb reporter, mRNA transcription; actives raise or lower the signal. In short, it runs like this:
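Transient MRTU transfection of HepG2 (FuGene 6). Dose 24 h. TriZol RNA, oligo(dT) RT, PCR, 6-FAM primer extension, HpaI cut, CE. Bidirectional fit, DMSO = baseline.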

Experiment [3] is described as follows: ATG_VDRE_CIS: Attagene CIS-FACTORIAL HepG2 Assay for human Vitamin D Receptor Element (VDRE) (AID 2282968; active = hit-call score of the fitted dose curve at least 0.9, where 1 is the maximum; inactive = score below 0.9). Particulars: HepG2 VDRE cis-reporter transcription, actives raise or lower the signal. In short, it runs like this: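 Compounds were applied for 24 h to HepG2 cells transfected with promoter-regulated reporter units. Total RNA was reverse-transcribed, and reporter amplicons were fluorescently labelled and sized by capillary electrophoresis.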

Experiment [4] has as its target Nuclear receptor subfamily 1 group I member 3 (Homo sapiens) (UniProt Q14994). In words: ATG_CAR_TRANS: Attagene TRANS-FACTORIAL HepG2 Assay for human Constitutive Androstane Receptor (CAR) (AID 2282969).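 Also: activators raise reporter mRNA above DMSO so AC50 marks induction.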 Particulars: HepG2 Attagene TRANS-FACTORIAL CAR reporter. In short, it runs like this:
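Transiently transfected HepG2, multiplex TRANS reporters (CAR-Gal4 chimera driving GAL4-UAS reporter). 24 h dosing. Readout: reporter transcript by RT-PCR + capillary electrophoresis, fluorescence intensity; positive direction vs DMSO.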

In experiment [5] the target is X-box-binding protein 1 (Homo sapiens) (UniProt P17861). In words: ATG_Xbp1_CIS: Attagene CIS-FACTORIAL HepG2 Assay for human X-box Binding Protein 1 (XBP1) (AID 2282972; active = hit-call score of the fitted dose curve at least 0.9, where 1 is the maximum; inactive = score below 0.9). Particulars: HepG2 XBP1 cis-element reporter, Attagene multiplex; actives raise or lower the signal. In short, it runs like this:
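Human hepatoma HepG2, cis-element reporter system, 24 h treatment; mRNA quantified by RT-PCR/CE fluorescence; fit relative to DMSO.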

Experiment [6] in a line: ATG_M_19_TRANS: Attagene TRANS-FACTORIAL HepG2 Assay for M19 Transcription Factor (Internal Marker) (AID 2282974). Particulars: HepG2 Attagene TRANS-FACTORIAL M19 internal marker reporter. In short, it runs like this:
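Transfected HepG2 (GAL4-UAS MRTUs), 24 h compound, TriZol RNA, DNase-treated RT, reporter PCR, FAM label, HpaI digest, CE fluorescence; gain vs DMSO.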

Experiment [7] addresses Estrogen-related receptor gamma (Homo sapiens) (UniProt P62508). In words: ATG_ERRg_TRANS: Attagene TRANS-FACTORIAL HepG2 Assay for human Estrogen-Related Receptor gamma (ERRg) (AID 2282977).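 Also: hits increase reporter signal over DMSO so potencies reflect activators.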 Particulars: HepG2 Attagene TRANS reporter, ERRg transactivation. The essentials: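 Induction of reporter transcripts through a chimeric NR-Gal4 protein is quantified in transfected human HepG2 liver cells after 24 h chemical exposure, using RT-PCR with capillary electrophoresis detection and DMSO as baseline.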

The target of experiment [8] is Glucocorticoid receptor (Homo sapiens) (UniProt P04150). The experiment is described as follows: ATG_GR_TRANS: Attagene TRANS-FACTORIAL HepG2 Assay for human Glucocorticoid Receptor (GR) (AID 2282978).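 Also: activators score as hits since higher reporter transcript over DMSO is fitted.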 Particulars: HepG2 Attagene TRANS GR reporter, mRNA transcription. The essentials: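 After 24 h incubation with test chemical, transfected HepG2 cells were lysed for RNA; reporter cDNA was amplified, FAM-labelled, HpaI-digested and sized on a capillary analyser. Signal gain relative to DMSO was scored.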

Experiment [9] has as its target Oxysterols receptor LXR-alpha (Homo sapiens) (UniProt Q13133). In words: ATG_LXRa_TRANS: Attagene TRANS-FACTORIAL HepG2 Assay for human Liver X Receptor alpha (LXRa) (AID 2282980). Particulars: HepG2 Attagene TRANS reporter, LXRa transactivation. The essentials:
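Transient HepG2 transfectants, 24 h dosing, RT-PCR/CE mRNA reporter quantitation; gain-of-signal vs DMSO.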

For experiment [10], the target named is Oxysterols receptor LXR-beta (Homo sapiens) (UniProt P55055). In words: ATG_LXRb_TRANS: Attagene TRANS-FACTORIAL HepG2 Assay for human Liver X Receptor beta (LXRb) (AID 2282981). Particulars: HepG2 Attagene TRANS GAL4-LXRb reporter, mRNA. The essentials: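 Multiplexed reporter assay, HepG2, 24 h dosing. Fluorescence of labelled RT-PCR products after capillary electrophoresis gives transcript level; positive fitting direction relative to DMSO.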

The target in experiment [11] is Hepatocyte nuclear factor 4-alpha (Homo sapiens) (UniProt P41235). The experiment is described as follows: ATG_HNF4a_TRANS: Attagene TRANS-FACTORIAL HepG2 Assay for human Hepatocyte Nuclear Factor 4 alpha (HNF4a) (AID 2282982). Particulars: HepG2 HNF4a transactivation reporter, mRNA readout. The essentials: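 Endpoint reflects transcriptional activation of a GAL4-UAS reporter by an HNF4a-GAL4 chimera in transfected HepG2 cells, 24 h post-dosing. Fluorescence from RT-PCR products separated by capillary electrophoresis; DMSO baseline.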

A short description of experiment [12]: ATG_M_06_TRANS: Attagene TRANS-FACTORIAL HepG2 Assay for M06 Transcription Factor (Internal Marker) (AID 2282983). Particulars: HepG2 Attagene TRANS M06 internal marker reporter. In short, it runs like this: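 Human liver HepG2 cells bearing transiently transfected chimeric NR-GAL4 reporter units were treated with chemicals for 24 h. Total RNA was reverse-transcribed, reporter sequences amplified and labelled, then quantified by capillary electrophoresis. Activity was fitted upward relative to DMSO.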

Experiment [13] is described as follows: ATG_M_32_TRANS: Attagene TRANS-FACTORIAL HepG2 Assay for M32 Transcription Factor (Internal Marker) (AID 2282984).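 Also: transcript level of a background control reporter unit measured by RT-PCR and capillary electrophoresis.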 Particulars: HepG2 Attagene TRANS M32 internal marker reporter. In short, it runs like this: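 Internal-marker readout from a multiplexed transcription reporter panel. HepG2 cells were transfected with GAL4-UAS reporter units, treated 24 hours, and reporter transcript levels determined by fluorescence after RT-PCR and capillary separation.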

Experiment [14] addresses Transcriptional activator Myb (Homo sapiens) (UniProt P10242). In words: ATG_Myb_CIS: Attagene CIS-FACTORIAL HepG2 Assay for human Myeloblastosis (Myb) Proto-Oncogene Transcription Factor (AID 2282986; active = hit-call score of the fitted dose curve at least 0.9, where 1 is the maximum; inactive = score below 0.9). Particulars: HepG2 Attagene CIS-FACTORIAL Myb reporter transcription; actives raise or lower the signal. The essentials:
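After 24 h of compound dosing, total RNA from transfected HepG2 cells is reverse-transcribed and the reporter sequences amplified, labeled and separated by capillary electrophoresis. Values come from bidirectional fitting against DMSO.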

For experiment [15], the target named is Nuclear respiratory factor 1 (Homo sapiens) (UniProt Q16656). The experiment is described as follows: ATG_NRF1_CIS: Attagene CIS-FACTORIAL HepG2 Assay for human Nuclear Respiratory Factor 1 (NRF1) Orphan Gene (AID 2282987; active = hit-call score of the fitted dose curve at least 0.9, where 1 is the maximum; inactive = score below 0.9). Particulars: HepG2 NRF1 cis-element reporter, Attagene multiplex; actives raise or lower the signal. The essentials: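 Measured: fluorescent reporter-specific RT-PCR products from transfected HepG2 cells, separated by capillary electrophoresis. Exposure lasted 24 h. Analysis used bidirectional curve fitting with DMSO as negative control.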

The target in experiment [16] is Estrogen receptor (Homo sapiens) (UniProt P03372). In words: ATG_ERa_TRANS: Attagene TRANS-FACTORIAL HepG2 Assay for human Estrogen Receptor alpha (ERa) (AID 2282970). Particulars: HepG2 Attagene TRANS ERa GAL4 reporter, mRNA. In short, it runs like this: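 Transfected HepG2 cells carrying GAL4-UAS-driven reporter units were dosed for 24 hours. Total RNA was reverse-transcribed, reporter sequences PCR-amplified, FAM-labelled, HpaI-digested and resolved by capillary electrophoresis. Increases over DMSO control defined activity.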

A short description of experiment [17]: ATG_GAL4_TRANS: Attagene TRANS-FACTORIAL HepG2 Assay for GAL4 (Internal Marker) (AID 2282976). Particulars: HepG2 Attagene TRANS GAL4 internal marker reporter. The essentials:
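Fluorescence from capillary electrophoresis of labelled RT-PCR products quantifies reporter mRNA induction after 24 h dosing of HepG2 cells carrying transfected GAL4-UAS reporter transcription units. Vehicle DMSO serves as baseline.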

For experiment [18], the target named is Nuclear receptor subfamily 4 group A member 2 (Homo sapiens) (UniProt P43354). In words: ATG_NURR1_TRANS: Attagene TRANS-FACTORIAL HepG2 Assay for human Nuclear Receptor Related Protein 1 (NURR1) (AID 2282985). Particulars: HepG2 Attagene TRANS reporter, mRNA readout. The essentials:
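Endpoint: reporter mRNA increase relative to DMSO. HepG2 cells transfected with reporter units, treated 24 h; RNA processed by RT-PCR, labelling, HpaI digestion and capillary electrophoresis.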

In experiment [19] the target is Steroid hormone receptor ERR1 (Homo sapiens) (UniProt P11474). In words: ATG_ERRa_TRANS: Attagene TRANS-FACTORIAL HepG2 Assay for human Estrogen-Related Receptor alpha (ERRa) (AID 2282971). Particulars: HepG2 Attagene TRANS reporter, ERRa transactivation. In short, it runs like this:
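HepG2 cells were transiently transfected with multiple GAL4-UAS reporter units, then dosed with compound for 24 h. Total RNA was reverse-transcribed, reporter cDNA PCR-amplified and fluorescently labelled, and fragments resolved by capillary electrophoresis; induction was compared with DMSO.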

Molecules are shown by their SMILES. Records with an inconclusive call do not appear. Activity calls are given as the source filed them. The calls were made as follows, unless noted: active = hit-call score of the fitted dose curve at least 0.9, where 1 is the maximum; inconclusive = response in the unintended direction; inactive = score below 0.9.

Hepatocyte nuclear factor 4-alpha (Homo sapiens), sequence (P41235 whole entry, looked up, the tested form may be a part): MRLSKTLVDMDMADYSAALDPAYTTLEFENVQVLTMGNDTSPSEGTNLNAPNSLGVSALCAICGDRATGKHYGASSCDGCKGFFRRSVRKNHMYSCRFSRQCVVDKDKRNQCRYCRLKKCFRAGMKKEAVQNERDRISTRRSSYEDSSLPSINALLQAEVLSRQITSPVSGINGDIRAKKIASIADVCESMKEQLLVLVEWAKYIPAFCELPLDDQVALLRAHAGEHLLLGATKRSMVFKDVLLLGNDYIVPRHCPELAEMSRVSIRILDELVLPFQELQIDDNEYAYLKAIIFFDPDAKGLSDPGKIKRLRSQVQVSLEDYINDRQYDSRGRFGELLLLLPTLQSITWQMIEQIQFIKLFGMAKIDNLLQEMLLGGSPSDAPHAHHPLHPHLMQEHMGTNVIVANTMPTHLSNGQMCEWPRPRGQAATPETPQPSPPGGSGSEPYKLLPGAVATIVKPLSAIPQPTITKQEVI
Oxysterols receptor LXR-alpha (Homo sapiens), sequence (Q13133 whole entry, looked up): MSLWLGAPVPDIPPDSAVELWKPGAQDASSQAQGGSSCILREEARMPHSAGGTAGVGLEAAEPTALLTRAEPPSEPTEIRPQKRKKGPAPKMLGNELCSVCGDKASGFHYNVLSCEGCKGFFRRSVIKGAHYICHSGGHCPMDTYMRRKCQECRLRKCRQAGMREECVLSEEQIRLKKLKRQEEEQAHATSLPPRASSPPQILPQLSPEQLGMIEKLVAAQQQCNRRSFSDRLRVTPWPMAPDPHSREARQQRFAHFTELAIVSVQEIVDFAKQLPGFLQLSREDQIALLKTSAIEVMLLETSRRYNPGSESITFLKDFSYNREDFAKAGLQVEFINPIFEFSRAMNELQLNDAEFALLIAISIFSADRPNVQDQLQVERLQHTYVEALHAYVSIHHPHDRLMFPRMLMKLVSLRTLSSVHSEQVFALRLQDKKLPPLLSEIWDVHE
Nuclear respiratory factor 1 (Homo sapiens), sequence (Q16656 whole entry, looked up): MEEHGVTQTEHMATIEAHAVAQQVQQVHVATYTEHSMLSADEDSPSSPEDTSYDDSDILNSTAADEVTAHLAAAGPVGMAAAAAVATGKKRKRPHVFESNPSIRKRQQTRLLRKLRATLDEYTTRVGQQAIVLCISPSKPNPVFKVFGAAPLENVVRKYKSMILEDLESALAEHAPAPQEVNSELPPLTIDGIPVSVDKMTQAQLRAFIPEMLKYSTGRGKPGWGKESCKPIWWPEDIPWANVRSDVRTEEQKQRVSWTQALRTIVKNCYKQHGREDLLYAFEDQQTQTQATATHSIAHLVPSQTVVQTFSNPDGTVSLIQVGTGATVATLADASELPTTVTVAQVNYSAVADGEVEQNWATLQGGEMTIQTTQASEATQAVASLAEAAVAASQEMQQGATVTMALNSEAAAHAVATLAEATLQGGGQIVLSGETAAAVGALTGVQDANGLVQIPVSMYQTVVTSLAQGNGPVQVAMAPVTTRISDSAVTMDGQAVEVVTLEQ
Nuclear receptor subfamily 1 group I member 3 (Homo sapiens), sequence (Q14994 whole entry, looked up, the tested form may be a part): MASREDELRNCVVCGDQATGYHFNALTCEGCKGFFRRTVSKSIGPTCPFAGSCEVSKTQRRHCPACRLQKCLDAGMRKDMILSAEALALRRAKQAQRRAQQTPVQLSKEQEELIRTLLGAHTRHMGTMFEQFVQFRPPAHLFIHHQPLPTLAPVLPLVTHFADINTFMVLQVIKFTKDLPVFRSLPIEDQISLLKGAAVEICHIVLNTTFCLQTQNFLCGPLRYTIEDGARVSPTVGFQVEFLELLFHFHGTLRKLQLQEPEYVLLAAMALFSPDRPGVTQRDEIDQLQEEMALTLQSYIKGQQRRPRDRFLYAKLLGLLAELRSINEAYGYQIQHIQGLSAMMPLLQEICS
X-box-binding protein 1 (Homo sapiens), sequence (P17861 whole entry, looked up): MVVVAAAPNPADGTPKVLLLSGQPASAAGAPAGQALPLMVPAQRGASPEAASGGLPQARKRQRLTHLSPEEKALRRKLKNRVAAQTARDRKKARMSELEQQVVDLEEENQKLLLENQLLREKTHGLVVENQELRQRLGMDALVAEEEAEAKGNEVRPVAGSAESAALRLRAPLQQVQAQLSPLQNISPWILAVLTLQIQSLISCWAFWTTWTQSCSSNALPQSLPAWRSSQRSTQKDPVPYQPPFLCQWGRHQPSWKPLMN
Transcriptional activator Myb (Homo sapiens), sequence (P10242 whole entry, looked up): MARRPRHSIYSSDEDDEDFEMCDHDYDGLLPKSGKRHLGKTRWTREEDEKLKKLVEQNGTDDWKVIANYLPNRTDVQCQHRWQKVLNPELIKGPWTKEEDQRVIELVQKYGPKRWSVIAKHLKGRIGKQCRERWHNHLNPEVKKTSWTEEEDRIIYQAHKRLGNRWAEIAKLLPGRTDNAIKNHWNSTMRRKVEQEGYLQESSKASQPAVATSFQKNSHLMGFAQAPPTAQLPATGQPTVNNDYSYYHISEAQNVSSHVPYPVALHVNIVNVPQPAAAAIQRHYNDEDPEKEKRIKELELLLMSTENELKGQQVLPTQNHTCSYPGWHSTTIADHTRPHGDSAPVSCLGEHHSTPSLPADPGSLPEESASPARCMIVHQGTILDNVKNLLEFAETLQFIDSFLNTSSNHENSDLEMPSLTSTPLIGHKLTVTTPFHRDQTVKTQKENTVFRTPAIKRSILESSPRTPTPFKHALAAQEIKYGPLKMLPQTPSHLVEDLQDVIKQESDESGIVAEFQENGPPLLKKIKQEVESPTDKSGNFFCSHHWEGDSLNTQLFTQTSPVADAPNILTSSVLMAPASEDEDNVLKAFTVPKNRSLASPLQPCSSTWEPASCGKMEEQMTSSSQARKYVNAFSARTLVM
Oxysterols receptor LXR-beta (Homo sapiens), sequence (P55055 whole entry, looked up, the tested form may be a part): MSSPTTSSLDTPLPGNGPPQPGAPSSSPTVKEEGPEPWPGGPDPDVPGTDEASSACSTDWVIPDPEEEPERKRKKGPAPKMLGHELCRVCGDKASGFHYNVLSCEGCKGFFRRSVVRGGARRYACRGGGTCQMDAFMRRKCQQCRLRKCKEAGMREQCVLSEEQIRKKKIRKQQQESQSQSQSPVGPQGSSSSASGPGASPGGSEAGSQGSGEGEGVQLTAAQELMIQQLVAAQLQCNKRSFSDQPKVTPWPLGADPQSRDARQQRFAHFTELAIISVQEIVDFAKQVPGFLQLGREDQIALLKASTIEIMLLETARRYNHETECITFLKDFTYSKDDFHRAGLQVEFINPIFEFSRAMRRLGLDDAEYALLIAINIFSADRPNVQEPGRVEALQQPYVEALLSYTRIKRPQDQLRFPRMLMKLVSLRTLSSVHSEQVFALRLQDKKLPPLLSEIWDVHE
Estrogen-related receptor gamma (Homo sapiens), sequence (P62508 whole entry, looked up, the tested form may be a part): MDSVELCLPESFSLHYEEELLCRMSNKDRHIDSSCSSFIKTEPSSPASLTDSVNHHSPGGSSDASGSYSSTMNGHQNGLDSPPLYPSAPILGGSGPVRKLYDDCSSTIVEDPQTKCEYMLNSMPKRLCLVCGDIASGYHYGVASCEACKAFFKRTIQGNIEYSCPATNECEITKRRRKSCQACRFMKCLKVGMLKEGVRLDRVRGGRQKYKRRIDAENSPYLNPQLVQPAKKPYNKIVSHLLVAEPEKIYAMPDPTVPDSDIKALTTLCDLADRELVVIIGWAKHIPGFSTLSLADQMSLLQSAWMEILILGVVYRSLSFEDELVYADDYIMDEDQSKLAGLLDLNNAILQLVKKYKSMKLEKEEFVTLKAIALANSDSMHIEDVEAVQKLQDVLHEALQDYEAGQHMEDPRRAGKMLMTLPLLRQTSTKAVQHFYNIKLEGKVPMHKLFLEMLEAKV
Estrogen receptor (Homo sapiens), sequence (P03372 whole entry, looked up, the tested form may be a part): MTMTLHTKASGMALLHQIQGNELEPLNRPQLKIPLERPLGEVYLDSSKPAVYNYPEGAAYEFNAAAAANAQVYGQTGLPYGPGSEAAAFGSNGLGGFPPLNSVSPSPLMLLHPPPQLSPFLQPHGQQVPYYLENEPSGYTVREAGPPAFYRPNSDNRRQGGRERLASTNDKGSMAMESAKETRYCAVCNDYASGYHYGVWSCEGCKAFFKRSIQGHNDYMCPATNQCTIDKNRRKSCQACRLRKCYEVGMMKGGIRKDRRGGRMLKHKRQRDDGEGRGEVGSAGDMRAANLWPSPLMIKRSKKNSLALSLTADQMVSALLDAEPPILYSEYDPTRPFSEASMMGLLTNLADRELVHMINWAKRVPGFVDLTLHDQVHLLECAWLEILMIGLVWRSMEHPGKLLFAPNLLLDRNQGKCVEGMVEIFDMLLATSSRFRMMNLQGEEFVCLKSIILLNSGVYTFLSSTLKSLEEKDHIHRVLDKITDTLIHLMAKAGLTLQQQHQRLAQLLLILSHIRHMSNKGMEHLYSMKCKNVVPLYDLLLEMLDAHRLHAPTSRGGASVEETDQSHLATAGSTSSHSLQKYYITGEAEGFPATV
Glucocorticoid receptor (Homo sapiens), sequence (P04150 whole entry, looked up): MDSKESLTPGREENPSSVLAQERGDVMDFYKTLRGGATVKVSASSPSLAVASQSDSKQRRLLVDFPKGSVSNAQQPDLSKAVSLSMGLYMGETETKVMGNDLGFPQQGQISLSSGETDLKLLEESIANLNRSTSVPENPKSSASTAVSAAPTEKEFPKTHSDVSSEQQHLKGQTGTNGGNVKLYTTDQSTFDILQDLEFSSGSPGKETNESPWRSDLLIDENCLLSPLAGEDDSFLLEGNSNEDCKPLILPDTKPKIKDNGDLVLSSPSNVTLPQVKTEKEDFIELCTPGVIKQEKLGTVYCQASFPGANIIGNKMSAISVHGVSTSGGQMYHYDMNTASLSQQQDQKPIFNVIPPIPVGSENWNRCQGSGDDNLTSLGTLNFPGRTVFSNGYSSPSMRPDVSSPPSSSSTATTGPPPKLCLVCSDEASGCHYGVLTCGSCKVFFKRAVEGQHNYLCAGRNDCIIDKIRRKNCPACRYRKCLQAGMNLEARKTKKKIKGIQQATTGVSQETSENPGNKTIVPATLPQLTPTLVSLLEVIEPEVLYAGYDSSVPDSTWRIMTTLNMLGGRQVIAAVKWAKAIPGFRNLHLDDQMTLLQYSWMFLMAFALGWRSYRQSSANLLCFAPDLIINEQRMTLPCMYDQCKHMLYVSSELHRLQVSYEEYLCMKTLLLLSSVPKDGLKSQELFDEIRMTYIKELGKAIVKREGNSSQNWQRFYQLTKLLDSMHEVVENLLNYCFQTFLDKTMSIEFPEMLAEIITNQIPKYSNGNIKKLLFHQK

Turning to `O=c1[nH]nc(-c2ccc([N+](=O)[O-])o2)o1`, the result in [1], in experiment [2], in [3], in [4], in experiment [5] and in experiment [6] was inactive. The result in experiment [7], in [8], in [9], in experiment [10], in experiment [11] and in experiment [12] was inactive. Further, the call in experiment [13], in experiment [14] and in experiment [15] was inactive.
Regarding `Nc1ccc2cc3ccccc3cc2c1`, the call in experiment [1], in [2], in experiment [3], in [4], in [5] and in experiment [17] was inactive. Also, the result in experiment [9], in [10], in experiment [12], in experiment [13], in experiment [18] and in experiment [14] was inactive. Moreover, the compound was called inactive in experiment [15]. In [16], the AC50 is 6.94 µM (active).
In the case of `O=C1CCCC(=O)O1`, the outcome in experiment [1], in experiment [2], in experiment [3], in [4], in experiment [5] and in [6] was inactive. The call in experiment [10], in experiment [11], in experiment [12], in [13], in [14] and in experiment [15] was inactive.
On to `C=CC(=O)OCCC(=O)O`, for which the call in experiment [1], in [2], in experiment [3], in [4], in experiment [19] and in [5] was inactive. Also, the outcome in [17], in experiment [7], in experiment [11], in experiment [12], in [13] and in experiment [14] was inactive. Moreover, in experiment [15], the compound was called inactive.
As for `CC(=O)NS(=O)(=O)c1ccc(N)cc1`, the outcome in [1], in [2], in experiment [3], in [4], in [16] and in [5] was inactive. The outcome in experiment [8], in experiment [9], in experiment [10], in [11], in [12] and in experiment [14] was inactive. Moreover, the call in [15] was inactive.
